Only some compounds are listed: those with a hit (about 3.4% of all), similar ones and a draw of the others.
TEAD-YAP inh – TEAD-YAP interaction inhibition, primary screen, TEAD-YAP interaction inhibitor project, luminescence, HEK-TIYL cells; TEAD-Gal4/YAP UAS-luciferase luminescence; inhibition, % at 9.12 µM; hit rate 1.4% among 640,000; AID 1259422, 2018; in the data active = inhibition above about 32%
FBW7 act – FBW7 E3 ligase activators, primary screen, biochemical, AlphaScreen, human; F-box/WD repeat-containing protein 7 (Homo sapiens), Q969H0; AlphaScreen FBW7–phospho-cyclin E peptide binding, activator screen; normalized activity (activation), % at 26.1 µM; hit rate 0.13% among 650,000; in the data active = normalized activity above about 1.9%;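 also: purified mutant Fbw7 with reduced substrate affinity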
Target sequence (Q969H0 whole entry, looked up): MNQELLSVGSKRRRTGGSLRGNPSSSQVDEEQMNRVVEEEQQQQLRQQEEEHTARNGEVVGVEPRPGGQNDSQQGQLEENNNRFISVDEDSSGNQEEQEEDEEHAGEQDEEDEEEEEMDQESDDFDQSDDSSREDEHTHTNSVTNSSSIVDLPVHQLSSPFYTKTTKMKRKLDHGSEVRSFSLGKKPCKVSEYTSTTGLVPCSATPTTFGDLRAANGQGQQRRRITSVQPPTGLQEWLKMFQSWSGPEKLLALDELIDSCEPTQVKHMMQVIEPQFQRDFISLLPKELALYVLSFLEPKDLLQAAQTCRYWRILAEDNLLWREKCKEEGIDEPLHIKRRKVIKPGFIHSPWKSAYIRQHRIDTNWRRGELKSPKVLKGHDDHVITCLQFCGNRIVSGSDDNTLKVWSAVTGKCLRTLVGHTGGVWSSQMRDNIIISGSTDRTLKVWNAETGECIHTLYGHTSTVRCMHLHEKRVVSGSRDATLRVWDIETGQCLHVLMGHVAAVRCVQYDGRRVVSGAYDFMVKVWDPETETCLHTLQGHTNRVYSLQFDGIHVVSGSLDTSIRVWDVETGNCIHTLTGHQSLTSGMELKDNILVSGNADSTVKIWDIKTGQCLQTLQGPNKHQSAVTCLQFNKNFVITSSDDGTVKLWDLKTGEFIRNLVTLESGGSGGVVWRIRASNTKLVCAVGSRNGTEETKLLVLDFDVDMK
GPR151 activ – activators of human GPR151, primary screen, cell-based, PathHunter beta-arrestin, luminescence | G-protein coupled receptor 151 (Homo sapiens), Q8TDV0 | PathHunter beta-arrestin GPR151 cells | activation, % at 11.2 µM | hit rate 1% among 650,000 | AID 1508602, 2020; in the data active = activation above about 4.9%
MITF inh – MITF inhibitors, primary screen, biochemical, AlphaScreen, human | inhibition, % at 2.6 µM | Microphthalmia-associated transcription factor (Homo sapiens), O75030 | hit rate 0.91% among 650,000 | AlphaScreen MITF homodimerization, bead proximity signal; in the data active = inhibition above about 50%
GPR151 conf act – GPR151 activators, triplicate retest, confirmation, cell-based, PathHunter beta-arrestin, luminescence. GPR151 PathHunter beta-arrestin cells, 90 min; % of EA-reagent control over plate median. activation, % at 11.2 µM. 6,700 tested, under 10 active. shares compounds with GPR151 activ. AID 1508609, 2020;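 active = mean percent activation across replicates above the confirmation screen cutoff of 4.91%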
GPR119 counter – GPR119 activators in beta-arrestin cells, counter-screen for GPR151 activator project, cell-based, PathHunter beta-arrestin, luminescence, triplicate; 90 min; 0 = compound-well median, 100 = enzyme-acceptor control; shares compounds with GPR151 activ; activation, % at 11.2 µM; hit rate 0.3% among 6,700;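 active = mean percent activation in the counterscreen above 29.09%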;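 also: counterscreen on off-target GPR119 to flag nonselective hits from the GPR151 activator screen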
Each line names hits and unclear results; the compound was inactive in the other large screens (follow-up assays come after a bar, where shown).

Cc1cc(NC(=O)C(N)=O)ccc1Br	GPR151 activ 5.0 | GPR151 conf act inactive | GPR119 counter inactive
Cc1cc(C)cc(NC(=O)CC2CC3CCC2C3)c1 (centres undefined)	GPR151 activ 8.7 | GPR151 conf act inactive | GPR119 counter inactive
COc1ccc(OC)c(S(=O)(=O)Nc2ccc(C(=O)O)cc2)c1	none
COc1ccc(Cl)cc1C(=O)Nc1c2c(nn1-c1ccc(C)cc1C)CS(=O)(=O)C2	GPR151 activ 5.3 | GPR151 conf act inactive | GPR119 counter inactive
CC(=O)Nc1ccc(N2CCCCC2)c(C(=O)Nc2cccc(C)c2)c1	none
Cc1ccccc1-n1nc2c(c1NC(=O)COc1ccc(Cl)cc1Cl)CS(=O)(=O)C2	GPR151 activ 8.8 | GPR151 conf act inactive | GPR119 counter inactive
CC1=C(C(=O)NC(C)C)C2(CCCCC2)OC1=O	GPR151 activ 7.3 | GPR151 conf act inactive | GPR119 counter inactive
CC(=O)N1CCN(C(=S)Nc2ccccc2F)CC1	none
CCCCC(=O)Nc1nnc(S(=O)(=O)N(C)c2cccc(C)c2)s1	GPR151 activ 6.7 | GPR151 conf act inactive | GPR119 counter inactive
Cc1nc(NC2=NCN(Cc3cccnc3)CN2)nc2ccccc12	GPR151 activ 7.7 | GPR151 conf act inactive | GPR119 counter inactive
Cc1c(C(=O)Nc2ccccc2CO)cccc1[N+](=O)[O-]	none
COc1ccc2[nH]c3nc(SCC(=O)Nc4nnc(-c5ccccc5)s4)nnc3c2c1	none
O=C(N/N=C/c1ccc(Br)cc1)C1CC(=O)N(c2ccc(F)cc2)C1 (centres undefined)	none
CN(CCC#N)c1ncnc2c1oc1ccccc12	GPR151 activ 10.5 | GPR151 conf act inactive | GPR119 counter inactive
CCN(CC)S(=O)(=O)c1cccc(-c2cn3cccnc3n2)c1	none
CCCCCCCCCCCCCC/C(C(=O)O)=C(\C)C(=O)O	GPR151 activ 9.5 | GPR151 conf act inactive | GPR119 counter inactive
COc1ccc(-n2nc3cc(C)c(NC(=O)c4ccc5ccccc5c4)cc3n2)cc1	none
COCCOC(=O)C1=C(C)NC2=C(C(=O)CC(c3ccc(Cl)cc3)C2)C1c1cccc(OC)c1OC (centres undefined)	none
COc1ccc(CNC(=O)CCCn2c(SCC(=O)Nc3ccc(OC)cc3OC)nc3cc4c(cc3c2=O)OCO4)cc1	none
O=C(O)CS(=O)(=O)c1nc2ccccc2s1	none
O=C(CNc1n[nH]c(=O)[nH]c1=O)N/N=C/c1ccccc1	GPR151 activ 8.1 | GPR151 conf act inactive | GPR119 counter inactive
COc1ccc2oc(=O)c(-c3nnc(Nc4ccccc4C)s3)cc2c1	none
CNC(=O)[C@@H]1C[C@@H](NCc2ccccc2O)CN1CC(c1ccccc1)c1ccccc1	none
COc1ccc2cc(S(=O)(=O)NC3CCCCC3)ccc2c1	GPR151 activ 5.2 | GPR151 conf act inactive | GPR119 counter inactive
C=CCOC(=O)C1C(c2cccc(Br)c2)c2c([nH][nH]c2=O)CC1(C)O (centres undefined)	GPR151 activ 6.0 | GPR151 conf act inactive | GPR119 counter inactive
C[C@H]1C(=O)N2CCN(Cc3ccc(F)c(F)c3)C[C@@H]2C(=O)N1C	GPR151 activ 6.8 | GPR151 conf act inactive | GPR119 counter inactive
CC1CCN(S(=O)(=O)c2cccc(-c3nnc(-c4cccc([N+](=O)[O-])c4)o3)c2)CC1	GPR151 activ 5.6 | GPR151 conf act inactive | GPR119 counter inactive
COc1ccc2nc(NC(=O)/C=C/c3ccccc3)sc2c1	none
CCC(=O)Nc1ccc(S(=O)(=O)N2CCN(c3ccc([N+](=O)[O-])cc3)CC2)cc1	none
CCCCN(CC)S(=O)(=O)c1ccc(C(=O)Nc2sc3c(c2C(=O)OCC)CCN(C(C)C)C3)cc1	GPR151 activ 5.6 | GPR151 conf act inactive | GPR119 counter inactive
CCN(CC)C(=O)C1CCCN(c2nc(Nc3cc(OC)c(OC)c(OC)c3)nc(N(CC)CC)n2)C1 (centres undefined)	GPR151 activ 14 | GPR151 conf act inactive | GPR119 counter inactive
CC(C)Oc1c(Cl)cc(C=O)cc1Cl	GPR151 activ 6.8 | GPR151 conf act inactive | GPR119 counter inactive
COc1cc(-c2nn3cc(-c4ccccc4)nc3s2)cc(OC)c1OC	none
COc1cccc(NS(=O)(=O)c2ccc(OC)c(Cl)c2Cl)c1	none
O=C(Nc1ccc(F)cc1)c1cccc2c(Br)cccc12	none
CCOC(=O)C(C)Oc1ccc2oc(=O)cc(C)c2c1 (centres undefined)	none
CC(=O)c1ccc(Cc2cnc(N)s2)cc1	GPR151 activ 8.9 | GPR151 conf act inactive | GPR119 counter inactive
Cc1nc2ccccn2c1C(=O)NCCCN1CCOCC1	GPR151 activ 4.9 | GPR151 conf act inactive | GPR119 counter inactive
O=C(CN1CCN(Cc2ccccc2)C1=O)NCc1ccc(Cl)cc1	GPR151 activ 13.3 | GPR151 conf act inactive | GPR119 counter inactive
CN1CCN(c2ccccc2NC(=O)c2ccc([N+](=O)[O-])cc2Cl)CC1	none
C=CCN1C(=O)c2oc3ccccc3c(=O)c2C1c1cccc([N+](=O)[O-])c1 (centres undefined)	GPR151 activ 5.8 | GPR151 conf act inactive | GPR119 counter inactive
COc1ccc(CN2CCN(Cc3ccc(Br)cc3)CC2)c(OC)c1	none
COc1ccc(CNC(=O)C2CCN(c3nc4ccccc4n4cccc34)CC2)cc1	GPR151 activ 7.5 | GPR151 conf act inactive | GPR119 counter inactive
CCc1ccccc1NC(=O)CN(c1ccc(C)cc1)S(C)(=O)=O	none
CCN(c1ccccc1)S(=O)(=O)c1nnc(NC(=O)c2ccccc2OC)s1	GPR151 activ 5.0 | GPR151 conf act inactive | GPR119 counter inactive
CCOC(=O)/C(C#N)=C/Nc1ccccc1NS(=O)(=O)c1ccc(C)c(C)c1	GPR151 activ 5.5 | GPR151 conf act inactive | GPR119 counter inactive
Cc1ccc(/C(N)=N/OC(=O)CCc2ccccc2)cc1	GPR151 activ 5.0 | GPR151 conf act inactive | GPR119 counter inactive
C/C(=N/NC(N)=O)c1cc(C(C)(C)C)cc2c1CCC2(C)C	none
CC1CCN(CC(O)COCCC2CC3CCC2C3)CC1 (centres undefined)	none
O=C(NCc1ccccc1)c1cccc(Nc2cccnc2)n1	none
CC1CCN(C(=O)CN2C(=O)NC(Cc3ccccc3)(Cc3ccccc3)C2=O)CC1	none
Cc1cccc(N2CCN(S(=O)(=O)CCNC(=O)c3cccs3)CC2)c1	none
COc1cccc(-n2c(SCC(=O)N3CCc4ccccc43)nnc2-c2ccncc2)c1	GPR151 activ 6.4 | GPR151 conf act inactive | GPR119 counter inactive

Screening data as filed in PubChem.
